Source: PubChem BioAssay (NCI)
The panel holds about 83,000 compounds, 20% with a hit somewhere; the sample as a whole holds those more often.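 48-hour exposure, single concentration, 96-well plates; percent growth endpoint where 0 means no net growth. Active: below 10.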 Activity calls are given as the source filed them.

How the values were obtained:
Assay in all cases: NCI-60 one-dose screen, 48 h (100 = growth as untreated, 0 = no growth, -100 = all killed)
Settings in all cases: 10 µM unless noted
SR leukemia = test system: SR leukemia
RPMI-8226 leukemia = test system: RPMI-8226 leukemia
OVCAR-8 ovarian = test system: OVCAR-8 ovarian
OVCAR-5 ovarian = test system: OVCAR-5 ovarian
OVCAR-4 ovarian = test system: OVCAR-4 ovarian
SK-OV-3 ovarian = test system: SK-OV-3 ovarian
OVCAR-3 ovarian = test system: OVCAR-3 ovarian
HS 578T breast = test system: HS 578T breast
NCI/ADR-RES ovarian = test system: NCI/ADR-RES ovarian
T-47D breast = test system: T-47D breast
BT-549 breast = test system: BT-549 breast
MDA-MB-435 melanoma = test system: MDA-MB-435 melanoma
MCF7 breast = test system: MCF7 breast
HCT-116 colon = test system: HCT-116 colon
HCC-2998 colon = test system: HCC-2998 colon
KM12 colon = test system: KM12 colon
SW-620 colon = test system: SW-620 colon
IGROV1 ovarian = test system: IGROV1 ovarian

Measured: growth

CCCCCCOC(=O)c1cc(-c2ccc(F)cc2)nc2ccccc12
inactive: SR leukemia 107% | RPMI-8226 leukemia 110% | OVCAR-8 ovarian 98.1% | OVCAR-5 ovarian 102% | OVCAR-4 ovarian 101% | SK-OV-3 ovarian 87.4% | OVCAR-3 ovarian 104% | HS 578T breast 94.1% | NCI/ADR-RES ovarian 96.1% | T-47D breast 88.8% | BT-549 breast 103% | MDA-MB-435 melanoma 99.9% | MCF7 breast 91.5% | HCT-116 colon 93.3% | HCC-2998 colon 106% | KM12 colon 96.1%

Cc1csc(/N=C(N)/N=C(\N)c2cccc(C#N)c2)n1
active: MDA-MB-435 melanoma -6.51%
inactive: SR leukemia 30.2% | RPMI-8226 leukemia 87.8% | OVCAR-8 ovarian 85.8% | OVCAR-5 ovarian 106% | OVCAR-4 ovarian 97.2% | SK-OV-3 ovarian 76.3% | HS 578T breast 83.1% | NCI/ADR-RES ovarian 58.3% | T-47D breast 79.7% | BT-549 breast 73.1% | SW-620 colon 44.4% | MCF7 breast 77.7% | HCT-116 colon 49.7% | HCC-2998 colon 87.7% | KM12 colon 46.4%

CN(C)c1ccc(-c2cc(-c3c[nH]c4ccccc34)nc(N)c2C#N)cc1
inactive: OVCAR-8 ovarian 25.6% | OVCAR-5 ovarian 48.8% | OVCAR-4 ovarian 69.5% | SK-OV-3 ovarian 30.9% | IGROV1 ovarian 42.2% | HS 578T breast 35.6% | T-47D breast 39.9% | BT-549 breast 27.8% | MDA-MB-435 melanoma 13.6% | SW-620 colon 21.4% | MCF7 breast 28% | HCT-116 colon 14.5% | HCC-2998 colon 49.7% | KM12 colon 18.2%
active: SR leukemia 9.16% | RPMI-8226 leukemia 4.44%

CCCCCCCCCCCC(=O)NC(C)(C)C(=O)N1CCCC1C(=O)NC(C)(C)C(=O)NC(C)(C)C(=O)N1CCCC1C(=O)NC(C)(C)C(=O)NC(C)(C)C(=O)N1CCCC1C(=O)NC(C)C(=O)NCCC(=O)NC(C)C(=O)NC(C)(C)C(=O)NC(C)(C)C(=O)NC(C)(C)C(=O)NCCC(=O)NC(C)(C)C(=O)NC(C)(C)C(=O)NC(C)(C)C(=O)NC(C)C(=O)NCCC(=O)O (centres undefined)
active: SR leukemia -61.5% | RPMI-8226 leukemia -54.4% | OVCAR-8 ovarian -93.4% | OVCAR-5 ovarian -95.4% | OVCAR-4 ovarian -94.5% | SK-OV-3 ovarian -96.9% | HS 578T breast -69.8% | NCI/ADR-RES ovarian -80.9% | T-47D breast -64.3% | BT-549 breast -97.1% | MDA-MB-435 melanoma -89.9% | SW-620 colon -92.3% | MCF7 breast -81.5% | HCT-116 colon -94.8% | HCC-2998 colon -92.4% | KM12 colon -98.5%

Cc1[nH]c(C(=O)Nc2ccccc2OCc2cccc(C(=O)NC3CCNC3)c2)c(Cl)c1Cl (centres undefined)
active: SR leukemia -0.792% | RPMI-8226 leukemia -10% | OVCAR-8 ovarian -37% | OVCAR-3 ovarian -26.7% | MDA-MB-435 melanoma -53% | SW-620 colon -66.3% | MCF7 breast -73.9% | HCT-116 colon -61.2% | HCC-2998 colon 5.81% | KM12 colon -1.67%
inactive: OVCAR-5 ovarian 45.3% | OVCAR-4 ovarian 68.3% | SK-OV-3 ovarian 107% | HS 578T breast 87.6% | NCI/ADR-RES ovarian 67.1% | T-47D breast 53.9%

Clc1ccc2[nH]cc(-c3nn4cc(-c5cccnc5)nc4s3)c2c1
inactive: SR leukemia 109% | RPMI-8226 leukemia 86.9% | OVCAR-8 ovarian 103% | OVCAR-5 ovarian 108% | OVCAR-4 ovarian 105% | SK-OV-3 ovarian 91% | IGROV1 ovarian 87.9% | HS 578T breast 93.6% | T-47D breast 71.5% | BT-549 breast 110% | MDA-MB-435 melanoma 101% | SW-620 colon 104% | MCF7 breast 72.3% | HCT-116 colon 99.8% | HCC-2998 colon 117% | KM12 colon 98%

O=S(=O)(Oc1ccc(-c2cn3ccoc3n2)cc1)C1CCCCC1
inactive: SR leukemia 85.6% | RPMI-8226 leukemia 93.3% | OVCAR-8 ovarian 100% | OVCAR-5 ovarian 102% | OVCAR-4 ovarian 107% | SK-OV-3 ovarian 102% | IGROV1 ovarian 108% | HS 578T breast 102% | T-47D breast 95.7% | BT-549 breast 125% | MDA-MB-435 melanoma 98.6% | SW-620 colon 103% | MCF7 breast 87% | HCT-116 colon 89.3% | HCC-2998 colon 113% | KM12 colon 103%

Cc1ccc2c(n1)C(=O)C(Cl)=C(Nc1cc(C(F)(F)F)cc(C(F)(F)F)c1)C2=O
inactive: OVCAR-8 ovarian 87.8% | OVCAR-5 ovarian 109% | SK-OV-3 ovarian 110% | OVCAR-3 ovarian 37.3% | HS 578T breast 92.8% | NCI/ADR-RES ovarian 99.7% | BT-549 breast 115% | MDA-MB-435 melanoma 93.8% | HCT-116 colon 42% | HCC-2998 colon 96.5% | KM12 colon 97%
active: SR leukemia 7.46% | RPMI-8226 leukemia 6.65% | OVCAR-4 ovarian -84.8% | T-47D breast -9.18% | SW-620 colon 2.41% | MCF7 breast -24.9%

CS(=O)(=O)c1nccc(-c2c(-c3cccc(OCc4ccc(Cl)c(C(F)(F)F)c4)c3)nc3sccn23)n1
active: SR leukemia 9.33% | RPMI-8226 leukemia -16.8% | T-47D breast -45.6% | HCC-2998 colon -50.1%
inactive: OVCAR-8 ovarian 99.3% | OVCAR-5 ovarian 101% | OVCAR-4 ovarian 71.9% | SK-OV-3 ovarian 104% | IGROV1 ovarian 34.1% | HS 578T breast 41.1% | BT-549 breast 101% | MDA-MB-435 melanoma 103% | SW-620 colon 61.2% | HCT-116 colon 70.4% | KM12 colon 37%
